Some structures have more than one record in an assay (separate samples or runs), and their calls can disagree. Active and inactive are the calls of the source. Rule for the calls: active = hit-call score of the fitted dose curve at least 0.9, where 1 is the maximum; inactive = score below 0.9.

Read-out in the test: CD69, CD69 (gene 969)
The test can be described thus: BSK_LPS_CD69: BioMAP Diversity Plus: LPS Assay for CD69 Biomarker Activity (AID 2284303). Conditions: primary human HUVEC with PBMC. The protocol:
BSK_LPS is a cell-based, multiplexed-readout assay that uses umbilical vein endothelium and peripheral blood mononuclear cells, a human vascular primary cell co-culture, with measurements taken at 24 hours after chemical dosing in a 96-well plate.BSK_LPS_CD69 is an assay component measured in the BSK_LPS assay. It measures CD69 antibody related to regulation of gene expression using ELISA technology.Data from the assay component BSK_LPS_CD69 was analyzed at the endpoint, BSK_LPS_CD69, in the positive analysis fitting direction relative to DMSO as the negative control and baseline of activity. Using a type of binding reporter, gain or loss-of-signal activity can be used to understand protein changes. To generalize the intended target to other relatable targets, this assay endpoint is annotated to the 'cytokine' intended target family, where the subfamily is 'inflammatory factor'.
The levels of cell surface (or secreted, indicated by the prefix "s") biomarker endpoints were measured by ELISA. Overt cytotoxicity to cells in confluent adherent cultures (all systems other than the BT system) was assessed by measuring total protein levels using sulforhodamine B (SRB) staining in parallel cultures at the time of biomarker measurements, indicated as SRB endpoints. For proliferation assays for adherent cell types, individual cell types are cultured at sub-confluence and relative cell numbers quantified by SRB staining at time points optimized for each system (48 h: 3C and CASM3C systems; 72 h: BT and HDF3CGF systems; 96 h: SAg system). SRB was performed by staining cells with 0.1% SRB after fixation with 10% TCA and reading wells at 560 nm.Viability and proliferation of PBMC (T cells) was quantified by Alamar Blue reduction for the SAg and BT systems. For PBMC viability (referred to as PBMC Cytotoxicity within the assay endpoint names), cells were plated (75,000/well in a 96-well plate) and then chemical samples added for 1 h before addition of activators, SEB and TSST-1 (20 ng/mL final concentration each). Cells were incubated for 90 h. Then, Alamar Blue (20 uL/well) (Invitrogen, Cat DAL1100) was added for 6 h, and the plates were read with a fluorescence microplate reader at 546/580 nm (excitation/emission). For PBMC proliferation, cells were plated and activated as above but incubated for only 16 h prior to addition of Alamar Blue. Plates were read after 6 h.
With `FC(F)C(F)(F)COCC1CO1` (stereo unspecified), the result was inactive.

With `FC(F)=C(F)C(F)(F)C(F)(F)C(F)(F)C(F)(F)C(F)(F)C(F)(F)F`, the outcome was inactive.

In the case of `O=S(=O)(O)CCC(F)(F)C(F)(F)C(F)(F)C(F)(F)C(F)(F)C(F)(F)F`, the outcome was inactive and the half-maximal activity concentration (AC50) was 9.47 µM (active).

As for `C[Si](C)(C)C(F)(F)C(F)(F)C(F)(F)F`, the outcome was inactive.

As to `OC(O)(C(F)C(O)(O)C(F)(F)F)C(F)(F)F`, the outcome was inactive.

Turning to `OCCC(F)(F)C(F)(F)C(F)(F)C(F)(F)F`, the result was inactive.

As for `NCC(F)(F)C(F)(F)C(F)(F)C(F)(F)F`, the result was inactive.

Consider `FC(F)(F)C(F)(F)C(F)(F)C(F)(F)C(F)(F)C(F)(F)I`, for which the result was inactive.

`O=C(Cl)C(F)(F)C(F)(F)C(F)(F)C(=O)Cl`: the outcome was inactive.

`FC(F)(F)COC(OCC(F)(F)F)OCC(F)(F)F`: the result was inactive.

What is called AC50 is the concentration giving half of the maximal activity seen.

Source of the values: PubChem BioAssay (EPA / NIEHS).
